Laboratory results taken from publication PMC4336329 (PLoS ONE, 2015).
The whole screen tested about 310,000 compounds, of which about 14,000 (4.5%) showed an effect of 50% or more. Effects have a minus sign here. The entries come from a sample that favours strong results as a whole.

target: human ether-à-go-go-related gene (hERG) potassium channel (human, UniProt Q12809); assay: primary screen, population patch clamp on CHO cells stably expressing hERG; higher = less effect of the substance
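Note: peak tail current of the secondary pulse compared with the same well before compound.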

Chain of human ether-à-go-go-related gene (hERG) potassium channel (Q12809 whole entry, looked up): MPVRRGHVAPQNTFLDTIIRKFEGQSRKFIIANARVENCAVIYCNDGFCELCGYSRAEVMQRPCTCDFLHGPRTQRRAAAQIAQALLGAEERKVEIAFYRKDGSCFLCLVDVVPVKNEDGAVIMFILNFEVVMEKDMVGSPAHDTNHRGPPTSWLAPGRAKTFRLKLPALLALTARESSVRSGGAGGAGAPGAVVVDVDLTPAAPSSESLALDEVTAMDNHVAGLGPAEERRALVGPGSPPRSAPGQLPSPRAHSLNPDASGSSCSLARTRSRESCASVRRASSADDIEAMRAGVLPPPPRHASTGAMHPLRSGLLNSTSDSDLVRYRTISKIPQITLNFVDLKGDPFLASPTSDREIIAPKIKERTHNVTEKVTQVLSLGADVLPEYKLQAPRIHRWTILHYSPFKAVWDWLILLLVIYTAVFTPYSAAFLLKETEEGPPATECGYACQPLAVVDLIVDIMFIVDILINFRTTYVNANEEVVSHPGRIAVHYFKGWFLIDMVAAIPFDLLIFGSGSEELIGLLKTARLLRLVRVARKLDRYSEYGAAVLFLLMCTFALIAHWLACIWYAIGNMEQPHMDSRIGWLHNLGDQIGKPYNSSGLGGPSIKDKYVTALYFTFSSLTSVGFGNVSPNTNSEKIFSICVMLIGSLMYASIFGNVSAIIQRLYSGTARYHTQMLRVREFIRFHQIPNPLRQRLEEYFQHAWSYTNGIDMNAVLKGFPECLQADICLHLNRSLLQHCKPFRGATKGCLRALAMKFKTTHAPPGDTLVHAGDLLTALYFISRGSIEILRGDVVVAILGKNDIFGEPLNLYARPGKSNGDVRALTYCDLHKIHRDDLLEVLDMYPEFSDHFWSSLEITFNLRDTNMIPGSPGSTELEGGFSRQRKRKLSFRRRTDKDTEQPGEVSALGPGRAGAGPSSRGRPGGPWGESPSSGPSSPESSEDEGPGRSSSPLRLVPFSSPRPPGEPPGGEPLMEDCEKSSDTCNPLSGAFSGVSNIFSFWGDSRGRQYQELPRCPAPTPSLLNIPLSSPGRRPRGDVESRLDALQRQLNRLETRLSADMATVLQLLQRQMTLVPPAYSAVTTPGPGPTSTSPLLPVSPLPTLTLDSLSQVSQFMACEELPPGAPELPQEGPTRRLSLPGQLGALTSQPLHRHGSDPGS

Row | Compound | hERG current change (%, negative = inhibition) at 10uM [%]
1 | Cc1ccc(NC(=O)COC(=O)CCc2c[nH]c3ccccc23)c(C)c1 | 9.87
2 | COc1cc(NC(=O)CSc2nc(=O)n(CCCN3CCOCC3)c3c2CCC3)cc(OC)c1 | -34.9
3 | COc1ccc(OCC(=O)Nc2c(C(=O)N3CCN(C)CC3)oc3ccccc23)cc1 | -42
4 | CC(C)OCCCNc1ncnc2c1[nH]c1ccc(F)cc12 | -2.39
5 | Cc1ccc(Sc2c(C)nn(C(=O)C3CC3)c2C)cc1 | 11.6
6 | Nc1ccccc1SCC1CSc2nc3ccccc3c(=O)n21 (stereo not drawn) | -45.2
7 | NC[C@H]1O[C@H](O[C@H]2[C@H](O)[C@@H](O[C@H]3O[C@H](CO)[C@@H](O)[C@H](N)[C@H]3O)[C@H](N)C[C@@H]2N)[C@H](N)C[C@@H]1O.O=S(=O)(O)O | 4.47
8 | NNc1nc2c(Cl)ccc(Cl)c2s1 | 18.6
9 | Cc1ccc(-c2csc(NC(=O)c3ccc(Br)cc3)c2C(=O)O)cc1 | 46.9
10 | CC(=O)c1ccc(NC(=O)CSc2ccc3nnc(-c4ccccn4)n3n2)cc1 | -64.7
11 | COc1ccc(Br)cc1/C=C(\C(=O)O)c1ccc(S(=O)(=O)N2CCCCC2)s1 | 0.483
12 | COc1ccccc1C(=O)NCC(=O)NC(C)c1ccc(-n2ccnc2)cc1 (stereo not drawn) | -66.4
13 | CCOc1ccc(OCC)c(S(=O)(=O)N2CCCCC2C)c1 (stereo not drawn) | -52.2
14 | CCOc1ccc(NC(=O)[C@@H]2CCCN2C(=O)c2cccs2)cc1S(=O)(=O)N1CCCCC1 | 10.5
15 | Cc1ccc(S(=O)(=O)NNC(=O)c2cccs2)c(C)c1 | 14.4
16 | O=C(O)c1ccn(CSc2cc(Cl)ccc2Cl)n1 | 5.46
17 | O=C(Nc1cccc(-c2nc3ccccc3[nH]2)c1)c1ccco1 | -16.9
18 | O=C(/C=C/c1ccco1)N/C(=C\c1ccccc1)C(=O)NCCc1nc2ccccc2[nH]1 | -46.3
19 | CCCCN(C)C(=O)c1cn(CC)c2ccc(S(=O)(=O)N(C)C)cc2c1=O | 8.08
20 | O=C(N/N=C/c1ccccc1)c1ccc(N2CCCC2=O)cc1 | 5.87
21 | O=C(Nc1ncccc1O)c1cccc(S(=O)(=O)NCc2ccccc2)c1 | -20.3
22 | Cc1ccccc1NC(=O)CC1c2ccccc2CC(C)(C)N1C (stereo not drawn) | 4.03
23 | CC1C(=O)CC(c2ccccc2)NC1c1ccccc1 (stereo not drawn) | -7.08
24 | Cn1c(=O)c2c(nc(SCC(=O)NCC3CCCO3)n2C)n(C)c1=O (stereo not drawn) | 2.28
25 | COc1ccc(CCN(C)C(=O)c2cc(-c3ccc(C)cc3)nc3ccccc23)cc1OC | -26.7
26 | Cc1nc(-c2ccc(Cl)cc2)sc1C1(C)CC(c2ccc(OC(F)(F)F)cc2)=NO1 (stereo not drawn) | 10.3
27 | CCN(CC)C(=O)C(C(=O)c1cccc([N+](=O)[O-])c1)n1cc(Cl)ccc1=O (stereo not drawn) | 24.8

Row | Compound | hERG current change (%, negative = inhibition) at 10uM [%]
28 | CCOc1cccc2sc(N(CCCN(C)C)C(=O)Cc3ccccc3)nc12.Cl | -80.2
29 | CCOC(=O)c1c(C)n(C)c2ccc(O)c(CN(C)C)c12.O=C(O)C(=O)O | -6.82
30 | Cn1c(SCC(=O)N2CCCc3ccccc32)nc2cccnc21 | 9.85
31 | Cc1nc(NCCCN2CCOCC2)c2oc3ccccc3c2n1.Cl | -15.5
32 | Cc1sc2nc(CN3CCCC3)nc(NCc3ccncc3)c2c1C | -69.1
33 | Cc1cc(NC(=O)CSc2nc(=O)n(CCN(C)C)c3c2CCCC3)no1 | -6.91
34 | COc1ccc(CSc2nncn2N)cc1Br | 4.98
35 | CC(=O)c1cc(F)c(N2CCN(C(=O)Cc3ccccc3)CC2)cc1C | -11.5
36 | CC(NCCO)C(=O)C12CC3CC(CC(C3)C1)C2.Cl (stereo not drawn) | 13.1
37 | COc1cc2c(c(OC)c1OC)C(=O)CC2 | 15.6
38 | COc1ccc(C)cc1NCc1cccc(OC)c1OC | 1.13
39 | COc1ccc(S(=O)(=O)NCC2CCCN(C(=O)c3ccccc3)C2)cc1 (stereo not drawn) | 8.3
40 | Cn1c(CCc2ccccc2)nnc1SCC(N)=O | 15.3
41 | Cl.O=C(c1ccc(Cl)c(S(=O)(=O)N2CCCC2)c1)N1CCN(c2ccc(F)cc2)CC1 | -58.5
42 | O=C(NCCc1ccccc1)c1cccc(Br)c1 | 2.53
43 | FC(F)(F)c1nnc2c(Sc3ccccc3)nc3ccc(Cl)cc3n12 | 12.2
44 | CCOc1ccccc1NC(=O)C(NCCN(C)C)c1ccccc1.O=C(O)C(=O)O (stereo not drawn) | -76.4
45 | CN(C)c1cccc(NC(=O)c2ccco2)c1 | -73.3
46 | O=C(NC1CCN(Cc2ccc(Cl)c(Cl)c2)CC1)c1ccccc1 | -18.3
47 | O=C(Nc1cccc(S(=O)(=O)N2CCCCCC2)c1)C1CCN(C(=O)c2ccc(F)cc2)CC1 | -88
48 | CCCCN1Cc2c(nc3cc(-c4ccccc4)[nH]n3c2=O)C1=O | 6.51
49 | C=CCn1cnc2c(c1=O)c1nc3ccccc3nc1n2/N=C/c1cc(OC)c(OC)c(OC)c1 | -22.1
50 | COc1ccccc1C1(O)CCN(CC(=O)Nc2nc(-c3ccccc3)cs2)CC1 | -56.8
51 | Cc1ccc(C(=O)O/N=C(\N)c2ccccn2)c(C)c1 | -3.86
52 | OCCC1CN(Cc2nc3c(s2)CCCC3)CCN1Cc1ccccc1 (stereo not drawn) | -22.5
53 | CN1CCc2nc(SCc3ccc(Cl)cc3)c(C#N)c(-c3cccs3)c2C1 | -66.2
54 | COc1ccc(CCNC(=O)C2CCN(C(=O)c3cccs3)CC2)cc1 | -0.649
